Tests used:
Experiment in all cases: DAPPL (digital affinity profiling via proximity ligation, sequencing); 10 mM Tris-HCl pH 7.5, 50 mM NaCl, 1 mM DTT, 4% glycerol, room temperature, 30 min; GST-TFs on glutathione beads, 16-mer random dsDNA library, 0.1% formaldehyde crosslink after washing; high values mean tight binding
[1] = molecular target: T1, FLI1 (Homo sapiens, UniProt Q01543 1-452); conditions: protein: recombinant; tags: N-terminal GST; dsDNA, one strand shown
T1 sequence: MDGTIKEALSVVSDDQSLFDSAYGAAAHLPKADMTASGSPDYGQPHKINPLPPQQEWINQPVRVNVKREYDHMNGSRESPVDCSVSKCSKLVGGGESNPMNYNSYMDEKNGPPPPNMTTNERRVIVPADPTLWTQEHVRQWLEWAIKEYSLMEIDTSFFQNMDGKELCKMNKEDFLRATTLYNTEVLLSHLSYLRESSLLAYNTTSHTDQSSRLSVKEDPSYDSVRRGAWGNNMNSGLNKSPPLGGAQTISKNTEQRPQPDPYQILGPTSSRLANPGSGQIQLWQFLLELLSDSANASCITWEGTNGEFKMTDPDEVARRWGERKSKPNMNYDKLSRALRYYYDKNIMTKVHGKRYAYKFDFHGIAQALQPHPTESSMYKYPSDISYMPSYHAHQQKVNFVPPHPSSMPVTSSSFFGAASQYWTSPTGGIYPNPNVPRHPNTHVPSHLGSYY
In short: (§1)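 Human transcription factors carrying a GST fusion were produced in yeast, bound to glutathione beads, tagged with DNA barcodes and pooled together with a tag-only sample. Each pool was held with 200 nmole of a random double-stranded 16-mer DNA library in Tris/NaCl/DTT/glycerol buffer for 30 min at room temperature, then washed, crosslinked in 0.1% formaldehyde, proximity-ligated with BsaI/T4 ligase (1 h, 37 °C), PCR-amplified and sequenced on an Illumina NextSeq500. Binding signal is the read frequency of each hexamer for a given factor divided by its frequency in the tag-only sample.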

[2] = molecular target: T2, ELK1 (Homo sapiens, UniProt P19419 1-428); conditions: protein: recombinant; tags: N-terminal GST; dsDNA, one strand shown
T2 sequence: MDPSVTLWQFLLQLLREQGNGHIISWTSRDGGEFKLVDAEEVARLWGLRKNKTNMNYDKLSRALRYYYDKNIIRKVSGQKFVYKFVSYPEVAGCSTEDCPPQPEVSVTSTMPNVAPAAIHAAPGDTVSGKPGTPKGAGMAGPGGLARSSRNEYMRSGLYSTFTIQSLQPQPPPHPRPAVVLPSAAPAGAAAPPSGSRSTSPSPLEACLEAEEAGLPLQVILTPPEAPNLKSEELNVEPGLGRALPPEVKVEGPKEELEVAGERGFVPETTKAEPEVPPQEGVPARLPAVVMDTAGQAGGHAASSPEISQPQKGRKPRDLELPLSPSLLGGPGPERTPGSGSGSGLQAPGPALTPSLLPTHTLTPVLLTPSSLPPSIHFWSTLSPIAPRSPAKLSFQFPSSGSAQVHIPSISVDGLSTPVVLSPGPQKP
In short: as §1

[3] = molecular target: T3, GABPA (Homo sapiens, UniProt Q06546 1-454); conditions: protein: recombinant; tags: N-terminal GST; dsDNA, one strand shown
T3 sequence: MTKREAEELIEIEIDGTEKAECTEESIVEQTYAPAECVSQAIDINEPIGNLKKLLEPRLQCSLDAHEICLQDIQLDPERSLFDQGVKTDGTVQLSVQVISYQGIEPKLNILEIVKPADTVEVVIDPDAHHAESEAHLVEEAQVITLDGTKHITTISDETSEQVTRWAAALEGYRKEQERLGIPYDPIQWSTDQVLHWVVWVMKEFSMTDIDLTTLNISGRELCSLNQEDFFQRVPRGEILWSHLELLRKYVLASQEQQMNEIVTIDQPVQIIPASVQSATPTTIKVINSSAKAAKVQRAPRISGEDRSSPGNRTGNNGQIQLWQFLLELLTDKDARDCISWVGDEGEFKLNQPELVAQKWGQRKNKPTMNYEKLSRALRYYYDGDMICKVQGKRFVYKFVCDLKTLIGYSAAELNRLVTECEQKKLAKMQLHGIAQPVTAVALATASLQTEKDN
In short: as §1

[4] = molecular target: T4, ERG (Homo sapiens, UniProt P11308 1-479); conditions: protein: recombinant; tags: N-terminal GST; dsDNA, one strand shown
T4 sequence: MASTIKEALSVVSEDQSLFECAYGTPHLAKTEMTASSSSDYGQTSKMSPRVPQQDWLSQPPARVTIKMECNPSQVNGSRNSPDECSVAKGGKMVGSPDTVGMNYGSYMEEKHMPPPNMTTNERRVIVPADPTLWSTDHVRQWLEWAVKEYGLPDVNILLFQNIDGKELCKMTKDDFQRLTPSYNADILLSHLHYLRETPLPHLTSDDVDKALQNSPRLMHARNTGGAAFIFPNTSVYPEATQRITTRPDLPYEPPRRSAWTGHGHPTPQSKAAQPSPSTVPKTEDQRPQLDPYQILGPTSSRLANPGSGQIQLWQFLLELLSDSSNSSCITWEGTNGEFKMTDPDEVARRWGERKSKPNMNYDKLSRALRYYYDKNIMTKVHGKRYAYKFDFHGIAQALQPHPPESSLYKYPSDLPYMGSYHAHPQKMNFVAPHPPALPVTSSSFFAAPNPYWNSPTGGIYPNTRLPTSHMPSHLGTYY
In short: as §1

[5] = molecular target: ELF1 (Homo sapiens, UniProt P32519 1-619); conditions: protein: recombinant; tags: N-terminal GST; dsDNA, one strand shown
ELF1, sequence (P32519 whole entry): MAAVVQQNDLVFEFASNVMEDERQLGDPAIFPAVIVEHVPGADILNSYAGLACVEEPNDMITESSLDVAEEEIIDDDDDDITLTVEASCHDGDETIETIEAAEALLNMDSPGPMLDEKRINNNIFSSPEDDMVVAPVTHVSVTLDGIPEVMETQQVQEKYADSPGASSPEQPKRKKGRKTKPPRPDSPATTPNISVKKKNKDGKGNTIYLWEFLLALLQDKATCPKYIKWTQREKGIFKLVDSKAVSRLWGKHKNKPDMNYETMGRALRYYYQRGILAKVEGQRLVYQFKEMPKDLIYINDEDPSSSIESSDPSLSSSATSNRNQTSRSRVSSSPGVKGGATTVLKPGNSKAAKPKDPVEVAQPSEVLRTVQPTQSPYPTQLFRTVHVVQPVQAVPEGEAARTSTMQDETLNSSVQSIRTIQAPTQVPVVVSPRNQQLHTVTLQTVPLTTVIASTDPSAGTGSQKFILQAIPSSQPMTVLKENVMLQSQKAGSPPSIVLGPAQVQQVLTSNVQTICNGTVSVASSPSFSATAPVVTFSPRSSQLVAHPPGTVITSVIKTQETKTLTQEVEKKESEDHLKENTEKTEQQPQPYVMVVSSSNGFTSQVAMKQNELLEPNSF
In short: as §1

[6] = molecular target: T5, EHF (Homo sapiens, UniProt Q9NZC4 1-300); conditions: protein: recombinant; tags: N-terminal GST; dsDNA, one strand shown
T5 sequence: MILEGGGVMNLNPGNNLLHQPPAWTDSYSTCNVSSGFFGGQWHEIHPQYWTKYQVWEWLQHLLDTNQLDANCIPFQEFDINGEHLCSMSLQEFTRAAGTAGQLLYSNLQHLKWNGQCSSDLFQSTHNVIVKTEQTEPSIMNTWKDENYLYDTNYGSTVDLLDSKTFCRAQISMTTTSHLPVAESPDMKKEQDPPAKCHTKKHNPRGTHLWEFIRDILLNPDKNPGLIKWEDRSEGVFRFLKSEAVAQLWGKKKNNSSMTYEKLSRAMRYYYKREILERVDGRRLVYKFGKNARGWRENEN
In short: as §1

[7] = molecular target: SPI1 (Homo sapiens, UniProt P17947 1-270); conditions: protein: recombinant; tags: N-terminal GST; dsDNA, one strand shown
In short: as §1

[8] = molecular target: SPIB (Homo sapiens, UniProt Q01892 1-262); conditions: protein: recombinant; tags: N-terminal GST; dsDNA, one strand shown
SPIB, sequence (Q01892 whole entry): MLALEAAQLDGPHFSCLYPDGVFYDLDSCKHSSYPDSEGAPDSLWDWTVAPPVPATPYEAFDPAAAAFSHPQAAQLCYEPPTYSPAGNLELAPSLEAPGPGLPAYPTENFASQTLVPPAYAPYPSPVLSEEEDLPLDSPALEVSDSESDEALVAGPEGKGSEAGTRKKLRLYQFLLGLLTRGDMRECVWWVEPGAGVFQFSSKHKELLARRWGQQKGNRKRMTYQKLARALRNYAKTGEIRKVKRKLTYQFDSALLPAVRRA
In short: as §1

[9] = molecular target: T6, ELK3 (Homo sapiens, UniProt P41970 1-407); conditions: protein: recombinant; tags: N-terminal GST; dsDNA, one strand shown
T6 sequence: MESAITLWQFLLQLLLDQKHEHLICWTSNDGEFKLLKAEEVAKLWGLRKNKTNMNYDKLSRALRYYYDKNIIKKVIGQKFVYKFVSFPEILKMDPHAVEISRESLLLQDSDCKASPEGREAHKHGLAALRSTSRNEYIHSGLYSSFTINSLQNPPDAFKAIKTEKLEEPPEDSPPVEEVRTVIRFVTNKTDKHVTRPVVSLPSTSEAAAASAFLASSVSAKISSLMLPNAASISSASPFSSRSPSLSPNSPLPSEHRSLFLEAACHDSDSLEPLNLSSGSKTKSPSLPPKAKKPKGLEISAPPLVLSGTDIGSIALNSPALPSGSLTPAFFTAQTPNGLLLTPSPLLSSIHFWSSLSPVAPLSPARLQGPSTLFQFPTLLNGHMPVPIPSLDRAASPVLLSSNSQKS
In short: as §1

[10] = molecular target: T7, FEV (Homo sapiens, UniProt Q99581 1-238); conditions: protein: recombinant; tags: N-terminal GST; dsDNA, one strand shown
T7 sequence: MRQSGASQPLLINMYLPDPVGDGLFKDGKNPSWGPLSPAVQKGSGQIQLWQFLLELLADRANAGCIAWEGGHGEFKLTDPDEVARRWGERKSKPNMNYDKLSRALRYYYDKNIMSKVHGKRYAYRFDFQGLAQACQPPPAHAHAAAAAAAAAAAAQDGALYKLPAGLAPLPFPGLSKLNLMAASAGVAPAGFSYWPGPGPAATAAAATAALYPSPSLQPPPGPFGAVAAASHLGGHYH
In short: as §1

[11] = molecular target: ETV5 (Homo sapiens, UniProt P41161 1-510); conditions: protein: recombinant; tags: N-terminal GST; dsDNA, one strand shown
ETV5, sequence (P41161 whole entry): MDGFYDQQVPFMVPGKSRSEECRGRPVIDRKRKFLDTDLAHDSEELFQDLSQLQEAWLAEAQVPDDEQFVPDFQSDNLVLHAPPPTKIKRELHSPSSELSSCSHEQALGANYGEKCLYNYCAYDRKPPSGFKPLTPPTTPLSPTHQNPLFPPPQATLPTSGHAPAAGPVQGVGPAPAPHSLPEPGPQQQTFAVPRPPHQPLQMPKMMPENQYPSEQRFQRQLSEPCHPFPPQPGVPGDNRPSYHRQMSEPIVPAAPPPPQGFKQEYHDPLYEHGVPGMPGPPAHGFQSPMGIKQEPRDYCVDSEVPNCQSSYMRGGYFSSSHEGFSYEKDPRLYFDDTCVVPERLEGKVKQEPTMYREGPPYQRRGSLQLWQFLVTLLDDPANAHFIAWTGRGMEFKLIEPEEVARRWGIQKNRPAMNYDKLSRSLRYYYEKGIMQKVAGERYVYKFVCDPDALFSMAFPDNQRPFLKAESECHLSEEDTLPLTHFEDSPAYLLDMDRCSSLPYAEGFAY
In short: as §1

[12] = molecular target: HSF1 (Homo sapiens, UniProt Q00613 1-529); conditions: protein: recombinant; tags: N-terminal GST; chain copies: 3; dsDNA, one strand shown
HSF1, sequence (Q00613 whole entry): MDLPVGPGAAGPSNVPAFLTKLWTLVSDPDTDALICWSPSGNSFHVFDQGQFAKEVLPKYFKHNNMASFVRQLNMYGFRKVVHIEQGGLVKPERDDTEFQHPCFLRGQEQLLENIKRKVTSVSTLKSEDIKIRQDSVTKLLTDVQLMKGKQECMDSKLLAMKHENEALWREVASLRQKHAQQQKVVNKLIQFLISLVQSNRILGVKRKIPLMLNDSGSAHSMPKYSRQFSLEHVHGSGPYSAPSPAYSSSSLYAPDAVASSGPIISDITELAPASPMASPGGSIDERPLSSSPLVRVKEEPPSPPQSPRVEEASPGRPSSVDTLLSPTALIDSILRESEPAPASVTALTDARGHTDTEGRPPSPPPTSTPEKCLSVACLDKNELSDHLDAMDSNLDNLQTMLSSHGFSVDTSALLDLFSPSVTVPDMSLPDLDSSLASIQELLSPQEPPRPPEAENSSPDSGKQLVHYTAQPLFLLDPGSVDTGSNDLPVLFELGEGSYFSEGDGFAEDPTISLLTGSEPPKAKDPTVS
In short: as §1

[13] = molecular target: T8, SPIC (Homo sapiens, UniProt Q8N5J4 1-248); conditions: protein: recombinant; tags: N-terminal GST; dsDNA, one strand shown
T8 sequence: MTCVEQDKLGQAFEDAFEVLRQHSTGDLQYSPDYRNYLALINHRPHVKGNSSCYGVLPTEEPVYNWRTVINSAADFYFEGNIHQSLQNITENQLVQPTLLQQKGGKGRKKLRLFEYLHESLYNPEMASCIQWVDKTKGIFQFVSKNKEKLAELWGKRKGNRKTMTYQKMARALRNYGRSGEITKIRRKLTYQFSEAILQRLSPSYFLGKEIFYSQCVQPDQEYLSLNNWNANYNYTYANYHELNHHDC
In short: as §1

[14] = molecular target: ELF4 (Homo sapiens, UniProt Q99607 1-663); conditions: protein: recombinant; tags: N-terminal GST; dsDNA, one strand shown
ELF4, sequence (Q99607 whole entry): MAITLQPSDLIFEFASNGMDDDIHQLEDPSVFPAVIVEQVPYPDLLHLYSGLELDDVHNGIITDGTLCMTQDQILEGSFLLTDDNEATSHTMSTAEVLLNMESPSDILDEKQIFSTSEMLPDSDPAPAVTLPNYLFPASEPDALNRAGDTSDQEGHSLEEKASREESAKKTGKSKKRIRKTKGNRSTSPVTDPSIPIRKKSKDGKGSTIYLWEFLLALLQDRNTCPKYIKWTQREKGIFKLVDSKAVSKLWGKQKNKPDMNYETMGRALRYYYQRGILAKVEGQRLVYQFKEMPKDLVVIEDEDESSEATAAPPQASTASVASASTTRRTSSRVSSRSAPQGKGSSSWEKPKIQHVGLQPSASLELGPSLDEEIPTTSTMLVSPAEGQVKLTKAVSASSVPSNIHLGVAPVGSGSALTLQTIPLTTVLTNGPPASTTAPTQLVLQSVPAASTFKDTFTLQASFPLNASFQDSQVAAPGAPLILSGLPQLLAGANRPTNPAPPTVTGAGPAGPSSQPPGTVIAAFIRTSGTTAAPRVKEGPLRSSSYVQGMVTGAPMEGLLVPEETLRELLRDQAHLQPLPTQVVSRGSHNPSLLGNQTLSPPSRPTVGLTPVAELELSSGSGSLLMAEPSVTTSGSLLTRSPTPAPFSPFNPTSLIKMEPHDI
In short: as §1

[15] = molecular target: T9, ELK4 (Homo sapiens, UniProt P28324-2 1-405); conditions: protein: recombinant; tags: N-terminal GST; dsDNA, one strand shown
T9 sequence: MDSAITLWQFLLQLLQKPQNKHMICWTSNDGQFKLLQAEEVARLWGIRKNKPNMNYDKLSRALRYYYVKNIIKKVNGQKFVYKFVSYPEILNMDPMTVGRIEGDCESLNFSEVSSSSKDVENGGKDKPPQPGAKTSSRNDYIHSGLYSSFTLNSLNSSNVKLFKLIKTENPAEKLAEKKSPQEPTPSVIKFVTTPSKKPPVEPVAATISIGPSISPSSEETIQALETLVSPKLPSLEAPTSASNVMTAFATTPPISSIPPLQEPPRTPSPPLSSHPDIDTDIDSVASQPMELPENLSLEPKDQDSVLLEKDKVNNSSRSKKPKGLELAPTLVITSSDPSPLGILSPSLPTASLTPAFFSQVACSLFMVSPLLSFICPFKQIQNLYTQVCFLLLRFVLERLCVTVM
In short: as §1

[16] = molecular target: T10, ETV2 (Homo sapiens, UniProt O00321 1-342); conditions: protein: recombinant; tags: N-terminal GST; dsDNA, one strand shown
T10 sequence: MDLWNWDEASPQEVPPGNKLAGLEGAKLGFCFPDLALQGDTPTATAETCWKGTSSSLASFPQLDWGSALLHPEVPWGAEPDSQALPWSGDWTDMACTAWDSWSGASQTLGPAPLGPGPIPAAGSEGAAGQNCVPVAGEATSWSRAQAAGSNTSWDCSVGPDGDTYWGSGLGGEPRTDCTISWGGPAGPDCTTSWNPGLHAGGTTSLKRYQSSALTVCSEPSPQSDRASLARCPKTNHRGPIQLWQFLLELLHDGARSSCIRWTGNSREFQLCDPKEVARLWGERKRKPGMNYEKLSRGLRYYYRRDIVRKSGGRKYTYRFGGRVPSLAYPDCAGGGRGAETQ
In short: as §1

[17] = molecular target: ETV1 (Homo sapiens, UniProt P50549 1-477); conditions: protein: recombinant; tags: N-terminal GST; dsDNA, one strand shown
ETV1, sequence (P50549 whole entry): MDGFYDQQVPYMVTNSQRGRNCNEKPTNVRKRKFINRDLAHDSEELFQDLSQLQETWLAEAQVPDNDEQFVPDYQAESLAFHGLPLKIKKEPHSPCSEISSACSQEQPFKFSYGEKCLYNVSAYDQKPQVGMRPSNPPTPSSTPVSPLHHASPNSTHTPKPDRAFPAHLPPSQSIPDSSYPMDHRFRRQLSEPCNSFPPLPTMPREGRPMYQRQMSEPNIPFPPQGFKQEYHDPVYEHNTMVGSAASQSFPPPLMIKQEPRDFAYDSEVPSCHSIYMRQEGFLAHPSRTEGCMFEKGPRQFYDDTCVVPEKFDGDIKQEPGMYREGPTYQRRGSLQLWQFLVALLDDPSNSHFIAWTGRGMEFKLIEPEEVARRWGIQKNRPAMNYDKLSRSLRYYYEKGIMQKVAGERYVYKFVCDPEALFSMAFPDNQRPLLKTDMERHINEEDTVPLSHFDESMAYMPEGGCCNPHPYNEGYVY
In short: as §1

TTCACA
binding signal [1]: 1.27 fold enrichment (6-mer frequency, TF over GST control)
binding signal [2]: 1.17 fold enrichment (6-mer frequency, TF over GST control)
binding signal [3]: 1.23 fold enrichment (6-mer frequency, TF over GST control)
binding signal [4]: 1.18 fold enrichment (6-mer frequency, TF over GST control)
binding signal [5]: 1.16 fold enrichment (6-mer frequency, TF over GST control)
binding signal [6]: 1.2 fold enrichment (6-mer frequency, TF over GST control)
binding signal [7]: 1.08 fold enrichment (6-mer frequency, TF over GST control)
binding signal [8]: 1.25 fold enrichment (6-mer frequency, TF over GST control)
binding signal [9]: 1.26 fold enrichment (6-mer frequency, TF over GST control)
binding signal [10]: 1.17 fold enrichment (6-mer frequency, TF over GST control)
binding signal [11]: 1.16 fold enrichment (6-mer frequency, TF over GST control)
binding signal [12]: 1.04 fold enrichment (6-mer frequency, TF over GST control)
binding signal [13]: 1.08 fold enrichment (6-mer frequency, TF over GST control)
binding signal [14]: 1.17 fold enrichment (6-mer frequency, TF over GST control)
binding signal [15]: 1.28 fold enrichment (6-mer frequency, TF over GST control)
binding signal [16]: 1.28 fold enrichment (6-mer frequency, TF over GST control)
binding signal [17]: 1.25 fold enrichment (6-mer frequency, TF over GST control)

From publication PMC7862700, “An all-to-all approach to the identification of sequence-specific readers for epigenetic DNA modifications on cytosine”
